Source: PubChem (National Center for Advancing Translational Sciences (NCATS))
The list is not random: actives were taken first. Their share in the collection is about 3.6%.
Sfp PPTase inh = inhibitors of Bacillus subtilis Sfp phosphopantetheinyl transferase. Biochemical Sfp PPTase activity, qHTS. Potency, µM, inactives show largest response in the series, negative = inhibition, hits mostly inhibitors. hit rate 3.5% among 310,000. AID 1490;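 further: the enzyme is Sfp with the accession as filed and its product quenches rhodamine fluorescence; 0% = enzyme reaction without inhibitor and -100% = no enzyme wells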
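Compounds were incubated with enzyme (final 15 nM) for 15 min at room temperature before substrate addition started the reaction. Fluorescence at 525 nm excitation, 598 nm emission was recorded immediately and after 30 minutes.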
KDM4E inh = inhibitors of human JMJD2E histone demethylase; Potency, µM (top dose mostly 57.1 µM), inactives show at the top dose activity change, negative = inhibition, usual class: inhibitors; B2RXH2; hit rate 1.6% among 230,000; JMJD2E catalytic domain, FDH-coupled NADH fluorescence (FDH is formaldehyde dehydrogenase);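 further: 0% = wells with enzyme and -100% = buffer wells without enzyme; nearly all actives have a fitted effect of over 50% in size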
Target sequence (B2RXH2 1-337 limits assumed): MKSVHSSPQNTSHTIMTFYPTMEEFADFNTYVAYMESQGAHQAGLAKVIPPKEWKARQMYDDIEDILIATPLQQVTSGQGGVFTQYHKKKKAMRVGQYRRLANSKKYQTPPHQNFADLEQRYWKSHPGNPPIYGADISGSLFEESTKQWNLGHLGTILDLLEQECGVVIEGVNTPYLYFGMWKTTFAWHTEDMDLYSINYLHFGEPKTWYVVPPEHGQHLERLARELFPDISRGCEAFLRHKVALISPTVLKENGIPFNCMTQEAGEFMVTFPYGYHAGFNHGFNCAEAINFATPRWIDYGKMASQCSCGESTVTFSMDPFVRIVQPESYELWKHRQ
Epigenetic reg = epigenetic control regulation, reporter derepression. murine LDR cells, GFP reporter derepression, 30 h. Potency, µM (series often up to 53.9 µM), for inactives: at the top dose GFP activation, most hits filed as activators. hit rate 0.2% among 280,000. AID 1865; further: % of control where 0% means no effect; nearly all actives have a fitted effect of over 60% in size
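Readout is the number of GFP-expressing murine LDR cells, counted by cytometry following washing. Cells were treated with compound for 30 h at 37 C; the stably integrated CMV-GFP locus is normally silent.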
NPSR antagonist = antagonists of human neuropeptide S receptor cAMP signaling | hit rate 1% among 220,000 | AID 1461 | CHO-NPSR cells, cAMP TR-FRET, antagonist mode | Potency, µM (titrated, usually from 38.3 µM), inactives show at the top dose activity change, negative = inhibition, most hits filed as inhibitors | Q6W5P4; further: on the % scale 0 is the no-effect control and ±100 the full control effect; nearly all actives have a fitted effect of over 50% in size
Target sequence (Q6W5P4 whole entry, looked up): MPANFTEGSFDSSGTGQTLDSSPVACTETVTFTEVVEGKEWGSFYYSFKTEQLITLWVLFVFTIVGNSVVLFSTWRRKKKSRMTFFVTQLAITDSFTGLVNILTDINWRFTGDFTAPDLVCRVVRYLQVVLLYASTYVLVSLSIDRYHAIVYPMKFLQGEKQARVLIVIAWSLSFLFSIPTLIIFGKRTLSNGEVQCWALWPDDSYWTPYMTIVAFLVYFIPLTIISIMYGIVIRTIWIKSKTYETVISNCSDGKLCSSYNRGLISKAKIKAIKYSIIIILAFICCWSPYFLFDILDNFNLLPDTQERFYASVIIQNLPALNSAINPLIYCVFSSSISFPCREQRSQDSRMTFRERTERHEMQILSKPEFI
IMPase Li inh = cell-permeable IMPase inhibitors with lithium potentiation | CHO-M1 cells, IP1 TR-FRET (IP-One), carbachol + lithium | Potency, µM (highest dose often 59.4 µM), inactives show at the highest dose activity, negative = IMPase inhibition, hits mostly inhibitors | hit rate 0.35% among 210,000 | AID 1457;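 further: IP1 builds up when IMPase is blocked and the TR-FRET signal falls; plate controls were basal vehicle for no effect and high inhibitor control for full effect; nearly all actives have a fitted effect of over 50% in size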
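Lithium-sensitised IP1 accumulation assay; M1-expressing CHO cells treated 30 min at 37C with compound. Competitive antibody detection by time-resolved FRET followed a 10 min room-temperature lysis step.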
KAT2A inh = inhibitors of human GCN5L2 histone acetyltransferase; Q92830; GCN5L2 HAT assay, ThioGlo1 CoA-SH fluorescence; Potency, µM (highest dose often 58.9 µM), inactives show at the top dose activity change, negative = inhibition, hits mostly inhibitors; hit rate 0.21% among 390,000; further: on the % scale 0 is the no-effect control and ±100 the full control effect
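GCN5L2 (20nM final) in 50mM HEPES, 0.1mM EDTA pH 7.5, 0.01% Tween-20 was preincubated 15 min at room temperature with compound, then given ThioGlo1 (50uM), H3(1-25) peptide (75uM) and acetyl-CoA (70uM); CoA-thiol fluorescence (Ex340/Em540) was read at 0 and 20 min.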
The depositor's hits bear a star; u = inconclusive; x = no result given; [ ] = remark or other dose. Unless noted, the call rests on the fitted dose curve; in most records, active means well fitted curve in the direction sought with a large enough effect; inconclusive means small, poorly fitted or top-dose-only effect, or another doubt; inactive means no such curve, though single readings can be large; an effect the other way counts as inactive or inconclusive. Potency means the concentration at half of the fitted maximal effect.

SMILES	Sfp PPTase inh	KDM4E inh	Epigenetic reg	NPSR antagonist	IMPase Li inh	KAT2A inh
CS/C(=N\S(=O)(=O)c1ccc(Cl)cc1)c1ccccc1	19%	-5%	-2%	2%[46.1 µM]	9%	2%
NC(=O)C(=CNc1nc(-c2ccc(Cl)c(Cl)c2)cs1)C(N)=O	22µM*	7.9µM*	2%	-30%	x	-5%
Cc1ccc(O)c(N=Cc2ccc(C)s2)c1	56µM*	u	2%	9%	-2%	0%
CCc1ccc2n(-c3ccc(OC)cc3)c([S-])c(C(=O)Nc3cc(C)cc(C)c3)[n+]2c1	-6%	-20%	-2%	10µM*	x	-18%
COc1ccc(-c2csc(Nc3ncccc3C)n2)cc1OC	-11%	-3%	-1%	-10%[46.1 µM]	38%[38.3 µM]	-7%
NNc1nc2sc3c(c2c(=O)n1Cc1ccccc1)CCC3	32µM*	-28%	-1%	-4%	x	-13%
C[C@@H]1/C=C\CC(=O)OC[C@H](C)C(=O)N[C@@H](C)C(=O)OC1	0%	x	0%[10.1 µM]	x	x	x
O=C(CCCC[C@@H]1SC[C@H]2NC(=O)N[C@H]12)Nc1ccc(C(=O)O)cc1	-17%	x	x	x	x	-4%
COc1cnc(-c2ccccn2)nc1NC(C)C	7.1µM*	-117%	3%	-55%	u	-15%
COc1ccc(Cn2c(=O)n(Cc3ccco3)c(=O)c3oc4ccccc4c32)cc1	x	x	3%	x	x	-1%
c1ccc2c(CSCCc3ccncc3)cccc2c1	50µM*	1%	1%	u	3%[38.3 µM]	-13%
COc1cc(OC)c(C2CC(=O)N3CN(c4ccc(C)cc4)CSC3=C2C#N)cc1OC (stereo unspecified)	5µM*	u	0%	-20%[46.1 µM]	-3%[38.3 µM]	u
CCOc1cccc2sc(N(CCCN(C)C)C(=O)c3ccc(S(=O)(=O)N(C)c4ccccc4)cc3)nc12	u	1%	9%	10µM*	10%	0%
O=C(O)c1ccccc1NS(=O)(=O)c1ccccc1F	x	x	-3%	x	x	x
COC(=O)CSc1nc2cc(OC)ccc2n1C	-6%	4%	-1%	2%[7.67 µM]	x	-3%
CC1CN(C(=S)c2cccc([N+](=O)[O-])c2)CC(C)O1 (stereo unspecified)	50µM*	3%	-2%	2%	12%	4%
COc1ccc(C(=O)c2ccc(O)cc2)c(O)c1O	28µM*	16µM*	2%	x	9%	-18%
C/C(CCC(=O)OC[C@@H]1O[C@H](C#Cc2ccccc2)C=C[C@@H]1Oc1ccc(C)cc1)=N/O[C@@H](C)CN1CCCc2nc(C)c(C)cc21	-11%	x	1%[10.1 µM]	x	x	x
CCN(CC)CCCC(C)n1c(-c2ccccc2)nc2c(NC3CCCCC3)nc(C)nc21 (stereo unspecified)	3%	u	-1%	x	9%	x
Cc1ccc(C)c(N2CCN(S(=O)(=O)c3cc(C(=O)Nc4ccccc4C(F)(F)F)ccc3F)CC2)c1	x	x	1%	x	x	3%
Cc1nc(NS(=O)(=O)c2ccccc2)sc1NC(=O)OCCN(C)C	20µM*	-3%	0%	2%[46.1 µM]	28%[38.3 µM]	-9%
S=C(c1c[nH]c2ccccc12)N1CCOCC1	22µM*	-27%	-5%	10%	1%	-6%
CC[C@H](C)[C@@H](NC(=O)O[C@@H]1C(=O)c2ccc(OC)cc2O[C@H]1c1cccc(C(F)(F)F)c1)C(=O)OC	2%	1%	1%	x	18%	x
CSc1nc(=S)c2[nH]c(=S)[nH]c2[nH]1	2.5µM*	11µM*	-1%	u	x	3.2µM*
COc1cccc(/C=C2/SC(=O)N(CC(=O)N3CCc4ccccc4C3)C2=O)c1OCC(=O)O	56µM*	-7%	0%	-6%[46.1 µM]	-5%[38.3 µM]	1%
SMILES	Sfp PPTase inh	KDM4E inh	Epigenetic reg	NPSR antagonist	IMPase Li inh	KAT2A inh
Cc1cc(C)c2c(=O)n(CC(=O)NCCCN3CCN(c4ccccc4F)CC3)sc2n1	4.5µM*	28µM*	-1%	28%[46.1 µM]	50%[38.3 µM]	u
CC#CCN1c2ccccc2[C@]23C[C@@H](C(=O)OC)N(S(=O)(=O)CCCC)C2=NC(C(=O)OC)=C(C(=O)OC)[C@H]13	-11%	11%[11.4 µM]	x	x	5%	x
CCOc1ccc(Nc2nc(N)c(C(=O)c3ccccc3Cl)s2)cc1	x	x	u	x	x	0%
COCCNC(=O)c1ccc(Cc2nc3ccccc3[nH]2)cc1	x	x	-3%	x	x	x
N#Cc1ccccc1NC(=O)COC(=O)c1cccs1	x	x	x	x	x	2%
COc1cc(/C=C/c2sc3ccccc3[n+]2CCCS(=O)(=O)[O-])ccc1O	6.3µM*	-4%	3%	-47%	37%	-3%
Cc1nc(NCc2ccco2)c(C#N)c2c1COC(C)(C)C2	20%	u	-1%	-30%[46.1 µM]	-4%[38.3 µM]	-1%
C=CCn1c(SCCN2CCOCC2)nc2c1c(=O)[nH]c(=O)n2C	-6%	0%	-1%	-4%[46.1 µM]	-2%	-17%
CCC1C(=O)CC2CCN3C(=O)CCC1C23 (stereo unspecified)	15%	x	x	x	x	x
CCCCSc1cnn(-c2ccccc2)c(=O)c1SCCCC	-16%	10%	0%	13µM*	-24%	-9%
COC(=O)Cc1c(C)c2ccc(O)c(CNCc3ccc(OC)c(OC)c3)c2oc1=O	-25%	x	x	x	x	u
CC(C)C[C@H](NC(=O)[C@H](CCC(N)=O)NC(=O)[C@H](CCCCN)NC(=O)[C@H](CCC(N)=O)NC(=O)[C@@H](N)CCC(=O)O)C(=O)N[C@@H](CCC(N)=O)C(=O)O	14%	x	1%	x	2%	11%
COc1ccc(-c2cc3ccc(O)c(CN4CCN(C)CC4)c3oc2=O)cc1OC	x	x	-5%	x	x	-30%
CCc1ccccc1OC[C@@H](O)CN[C@H]1CCCc2ccccc21	50µM*	-6%	0%	x	1%	-3%
Cc1cc(O)c(C(C)C)cc1N=C1CSC(=O)N1	56µM*	-2%	-1%	-8%[46.1 µM]	5%[38.3 µM]	-1%
Nc1ccc2ncccc2c1N	6.3µM*	-26%	u	23%	14%	0%
Fc1ccc(Nc2ccnc(-c3ccc4c(c3)OCO4)n2)cc1	-10%	x	x	x	8%	28µM*
C=CCn1c(N)c(C(=O)NCC2CCCO2)sc1=S (stereo unspecified)	17%	5%	-1%	-6%[46.1 µM]	23%[38.3 µM]	-26%
CS(=O)(=O)c1ncc(Cl)c(C(=O)Nc2ccc3ccccc3c2)n1	13µM*	-2%	-2%	10µM*	20%	-7%
O=C(O)COc1c(-c2ccco2)oc2ccccc2c1=O	11%	u	-2%	-5%	-6%	-10%
